Our source for the Potency values is PubChem BioAssay (NCATS).

Assay [1] in a line: Quantitative High-Throughput drug screen in 47 multiple myeloma cell lines against the NCATS MIPE library collection: OCIMY1_PLB cell viability assay (AID 1918979). Note: nearly all actives have a fitted effect of over 35% in size. In short, it runs like this: (§1)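 Myeloma cells (500/well) treated with MIPE 4.0 compounds for 48 h at 37 °C, 5% CO2. Viability read as ATP via CellTiter-Glo luminescence after 5 min at RT; DMSO-only wells = 100%, media-only = 0% viability.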

Assay [2] is described as follows: Quantitative High-Throughput drug screen in 47 multiple myeloma cell lines against the NCATS MIPE library collection: MM1R_ATCC cell viability assay (AID 1918981). Note: nearly all actives have a fitted effect of over 35% in size. In short, it runs like this:
as §1

Assay [3] can be described thus: Quantitative High-Throughput drug screen in 47 multiple myeloma cell lines against the NCATS MIPE library collection: LP1_DSMZ cell viability assay (AID 1918982). Note: nearly all actives have a fitted effect of over 35% in size. The method, boiled down:
as §1

Assay [4] is described as follows: Quantitative High-Throughput drug screen in 47 multiple myeloma cell lines against the NCATS MIPE library collection: KMS28PE_JCRB cell viability assay (AID 1918983). Note: nearly all actives have a fitted effect of over 35% in size. In short, it runs like this:
as §1

A short description of assay [5]: Quantitative High-Throughput drug screen in 47 multiple myeloma cell lines against the NCATS MIPE library collection: OPM1_PLB cell viability assay (AID 1918989). Note: nearly all actives have a fitted effect of over 40% in size. The method, boiled down:
as §1

Assay [6] is described as follows: Quantitative High-Throughput drug screen in 47 multiple myeloma cell lines against the NCATS MIPE library collection: L363_DSMZ cell viability assay (AID 1918984). Note: nearly all actives have a fitted effect of over 40% in size. In short, it runs like this:
as §1

Assay [7] can be described thus: Quantitative High-Throughput drug screen in 47 multiple myeloma cell lines against the NCATS MIPE library collection: KMS34_JCRB cell viability assay (AID 1918985). Note: nearly all actives have a fitted effect of over 40% in size. The method, boiled down:
as §1

Assay [8] in a line: Quantitative High-Throughput drug screen in 47 multiple myeloma cell lines against the NCATS MIPE library collection: OCIMY7_PLB cell viability assay (AID 1918987). Note: nearly all actives have a fitted effect of over 65% in size. To be noted: OCI-MY7 myeloma viability, CellTiter-Glo ATP, 48 h; viability (% of DMSO): at 45.8 µM (top of the series). The method, boiled down:
as §1

Assay [9] is described as follows: Quantitative High-Throughput drug screen in 47 multiple myeloma cell lines against the NCATS MIPE library collection: OCIMY5_PLB cell viability assay (AID 1918988). Note: nearly all actives have a fitted effect of over 65% in size. The method, boiled down: as §1
Assay [10] can be described thus: Quantitative High-Throughput drug screen in 47 multiple myeloma cell lines against the NCATS MIPE library collection: MM1S_ATCC cell viability assay (AID 1918980). Note: nearly all actives have a fitted effect of over 45% in size. In short, it runs like this:
as §1

Inconclusive results are not listed. Activity calls are given as the source filed them. Calls come from the whole dose curve; as a rule, active = well fitted cell-killing curve with a large enough effect; inconclusive = small, poorly fitted or top-dose-only effect, or effect the other way; inactive = no such curve, though single readings can be large or run the other way.
Potency is the fitted concentration of half-maximal effect.

Consider `CCN(CC)CCOc1ccc(C(=C(Cl)c2ccccc2)c2ccccc2)cc1`, for which the Potency result in assay [1], in assay [2], in assay [3], in assay [4] and in [5] was “inactive” each time.

Regarding `O=C(CCCCCCC(=O)Nc1ccccc1)NO`, the Potency in assay [1] is 5.9 µM (active); in assay [2], 2.09 µM (active); in [4] it was 3.72 µM (active); in assay [6] it was 1.87 µM (active); in assay [7] it was 1.87 µM (active); in assay [8], 2.35 µM (active). Also, the Potency in assay [9] is 2.64 µM (active); in [5], 1.32 µM (active).

Take `COc1cc2ncnc(Nc3ccc(F)c(Cl)c3)c2cc1OCCCN1CCOCC1`: the Potency was 48.1 µM (active) in [1]; 21.5 µM (active) in assay [2]; 48.1 µM (active) in assay [3]; 42.9 µM (active) in assay [4]; 8.55 µM (active) in assay [6]; 42.9 µM (active) in assay [7]. For the same molecule, the Potency is 1.08 µM (active) in assay [8], 2.15 µM (active) in assay [9] and 4.29 µM (active) in assay [5].

Regarding `OC[C@H]1O[C@@H](n2cnc3c2NC=NC[C@@H]3O)C[C@H]1O`, the Potency entry in [1], in assay [2], in assay [3], in assay [6] and in assay [5] was “inactive” throughout. The Potency in [8] is 23.5 µM (active).

As to `NC(CO)(CO)CCc1ccc(Sc2cccc(OCc3ccccc3)c2)cc1Cl`, the Potency was 26.4 µM (active) in assay [1]; 10.5 µM (active) in [2]; 20.9 µM (active) in assay [3]; 10.5 µM (active) in assay [6]; 11.8 µM (active) in [8]; 20.9 µM (active) in [9]. For the same molecule, the Potency in [5] was 6.62 µM (active).

For the molecule `CO[C@H]1C=CO[C@@]2(C)Oc3c(C)c(O)c4c(O)c(c5c(c4c3C2=O)NC2(CCN(CC(C)C)CC2)N=5)=NC(=O)C(C)=CC=C[C@H](C)[C@H](O)[C@@H](C)[C@@H](O)[C@@H](C)[C@H](OC(C)=O)[C@H]1C`, the Potency result in assay [1], in assay [6] and in assay [5] was “inactive” each time. Further, the figures for the Potency in assay [2], in assay [8] and in assay [9] were 10.5 µM (active), 4.18 µM (active) and 23.5 µM (active), respectively.

`C[N+]1(C)[C@@H]2CC(OC(=O)[C@H](CO)c3ccccc3)C[C@H]1[C@H]1O[C@@H]12` (stereo partly specified): the Potency result in assay [1], in [2], in [3], in assay [4], in [6] and in [7] was “inactive” each time. In addition, the Potency result in assay [5] is “inactive”.

On to `O=C(NC1CCOCC1)c1ccc(-c2cc(-c3cn[nH]c3-c3ccccn3)ccn2)cc1`, for which the Potency entry in [1], in assay [4], in assay [8] and in assay [5] was “inactive” in each case. Besides, the Potency in [2] was 14.8 µM (active).

For the molecule `Cc1c(O)cccc1C(=O)N[C@@H](CSc1ccccc1)[C@H](O)CN1C[C@H]2CCCC[C@@H]2C[C@@H]1C(=O)NC(C)(C)C`, the Potency in assay [1] was 20.9 µM (active); in assay [2], 18.7 µM (active); in [4], 20.9 µM (active); in [6], 20.9 µM (active); in assay [7], 18.7 µM (active); in [8], 14.8 µM (active). In addition, the Potency in assay [9] is 23.5 µM (active); in assay [5], 18.7 µM (active).

Regarding `C[C@H]1[C@H](NC(=O)C(=NOC(C)(C)C(=O)O)c2csc(N)n2)C(=O)N1S(=O)(=O)O`, the Potency entry in assay [1], in assay [2], in assay [3], in [7] and in assay [5] was “inactive” in each case.

Regarding `Cc1cnc(C(=O)O)c[n+]1[O-]`, the Potency entry in assay [1], in assay [2], in assay [3], in assay [6] and in assay [5] was “inactive” throughout. Moreover, the results for the Potency in assay [4] and in [7] were 23.5 µM (active) and 4.18 µM (active), respectively.

`CC=CC(=O)N(CC)c1ccccc1C`: the Potency result in assay [1], in assay [2], in assay [3], in assay [4], in assay [6] and in [9] was “inactive” throughout. In addition, the Potency result in assay [5] is “inactive”.

Take `CC1(C)Cc2c(sc(NC(=S)NC(=O)c3ccccc3)c2C(=O)O)CO1`: the Potency entry in [1], in assay [2], in assay [3], in [4], in assay [7] and in [5] was “inactive” throughout.

Take `CC(C)C(=O)Oc1ccc(CO)cc1[C@H](CCN(C(C)C)C(C)C)c1ccccc1`: the Potency result in [1], in [2], in [3] and in [5] was “inactive” each time. Also, in [7], the Potency was 18.7 µM (active).

On to `C[C@@H]1CCN(C(=O)CC#N)C[C@H]1N(C)c1ncnc2[nH]ccc12`, for which the Potency entry in assay [1], in [2], in [3], in assay [4] and in [5] was “inactive” throughout.

On to `COc1cccc([C@@H](C)NCCCc2ccccc2Cl)c1`, for which the Potency entry in [1], in assay [2], in assay [4], in assay [7] and in [5] was “inactive” in each case.

For the molecule `O=c1cc(-c2ccccc2)oc2cc(O)cc(O)c12`, the Potency result in assay [1], in assay [2], in [7] and in [5] was “inactive” in each case. The Potency in assay [6] was 16.6 µM (active).

`CC(=NNC(=S)N1CCC1)c1ccccn1`: the Potency in assay [1] was 0.0074 µM (active); in [5], 0.0037 µM (active). In addition, the Potency entry in assay [8] is “inactive”.

For `O=C(Nc1ccccc1Br)N[C@@H]1CCN(c2ccc(C(F)(F)F)cn2)C1`, the Potency result in assay [1], in assay [6] and in assay [7] was “inactive” in each case.

`CC(C)n1cnc2c(NCCCCCCNC(=O)OC(C)(C)C)nc(NCCO)nc21`: the Potency in assay [10] is 20.9 µM (active); in [2], 20.9 µM (active); in assay [3] it was 18.7 µM (active); in [4] it was 18.7 µM (active); in assay [9], 29.6 µM (active); in assay [5] it was 20.9 µM (active).

`CCc1ccc(C=C2SC(=S)NC2=O)cc1`: the Potency entry in assay [1], in [3], in [4], in assay [9] and in assay [5] was “inactive” in each case.

For the molecule `C[C@]12CC[C@@H]3c4ccc(O)cc4CC[C@H]3[C@H]1C[C@@H](O)[C@H]2O`, the Potency result in [1], in assay [2], in assay [7] and in [5] was “inactive” each time. For the same molecule, the Potency in assay [9] was 3.32 µM (active).

Consider `O=C(O)c1cc(O)c2c(c1)C(=O)c1cccc(O)c1C2=O`, for which the Potency result in [1] and in assay [5] was “inactive” each time. Besides, in [4], the Potency was 30.3 µM (active).
